Assay outcomes deposited in PubChem by several laboratories.
PERK inhibitor = block of dimerizer-induced PERK translation repression, primary screen, PERK inhibitor project, CHO PERK-DD cells, SEAP luminescence, HTS; Eukaryotic translation initiation factor 2-alpha kinase 3 (Homo sapiens), Q9NZJ5; inhibition, % at 5.6 µM; actives 0.17% (n = 220,000); AID 1416, 2008; CHO PERK-DD fusion, SEAP luminescence translation reporter;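 active = inhibition above the mean inhibition of all tested compounds plus 3 SD, set separately per screening campaign, cut at about 2.9% in these data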;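 also: PERK kinase domain activated by AP20187 dimerizer at 100 nM; 0% = DMSO with dimerizer and 100% = rapamycin at 8.4 µM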
PABP polyA inh = PABP poly(A) RNA binding inhibitors, primary screen, biochemical, fluorescence polarization, uHTS | Polyadenylate-binding protein 1 (Homo sapiens), P11940 | actives 1% (n = 290,000) | calls only at 35 µM | AID 2014, 2009;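 also: calls also rest on retests at 20 µM and on dose response follow-up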
PABP1 MLLE inh = inhibitors of PABP1 MLLE–PAM2 peptide binding, primary screen, biochemical, fluorescence polarization, FITC-PAM2, GST-MLLE. Polyadenylate-binding protein 1 (Homo sapiens), P11940. inhibition, % at 20 µM. actives 0.36% (n = 360,000). AID 588489, 2011; in the data active = inhibition above about 35%, passing the limit was not always enough;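 also: plate controls were DMSO wells with GST-MLLE for no effect and wells lacking GST-MLLE protein for full effect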
eIF4H FP inh = human eIF4H binding inhibitors, primary screen, translation initiation inhibitor project, biochemical, uHTS, fluorescence polarization; eIF4H fluorescence polarization binding assay; inhibition, % at 35 µM; AID 2012, 2009; actives 0.94% (n = 290,000);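 also: calls also rest on retests at 20 µM and on dose response follow-up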
eIF4E-4G inh = eIF4E–eIF4G protein interaction inhibitors, primary screen, biochemical, uHTS, TR-FRET, eIF4GI fragment | actives 0.37% (n = 220,000) | TR-FRET eIF4E-eIF4GI(517-606) binding, 2 h | inhibition, % at 21.7 µM;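 active = inhibition above about 30%, limit read from the data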;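 also: 0% = full FRET control wells and 100% = background wells lacking eIF4GI fragment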
Numbers without * were called inactive; i = inactive; ? = inconclusive; / = no result shown; + = active, no number. A selection: hits, their analogues and other compounds. The true share with any hit is near 1.6%. Unless noted, no rule for the calls is given here.

SMILES	PERK inhibitor	PABP polyA inh	PABP1 MLLE inh	eIF4H FP inh	eIF4E-4G inh
Cc1ccc(C(=O)NCC(=O)Nc2cccc(C(F)(F)F)c2)cc1	0	i	-11	+	2
CCN1C/C(=C/c2cccs2)c2nc3ccccc3c(C(=O)O)c2C1	0	+	46	62*	0
COc1ccc(NC(=O)COC(=O)c2ccc(S(=O)(=O)N3CCCCC3)cc2)c(OC)c1	/	/	-1	/	/
C=CCNC(=S)Nc1ccc(F)cc1F	1	i	-10	-5	3
Oc1c(C(c2ccccc2)N2CCCCC2)sc2ncnn12 (centres undefined)	1	i	-7	-6	3
CCN(CC)CCCNc1cc(C(F)(F)F)c(C#N)c2nc3ccccc3n12	/	+	24	76	/
Nc1nc2ccccc2[nH]1	/	i	-53	-3	/
CCCc1cc(=O)[nH]c(SCC(=O)N2CCN(S(=O)(=O)c3ccc(Cl)cc3)CC2)n1	0	i	10	56*	-2
O=C(N/N=C/c1ccc(N2CCOCC2)cc1)c1ccncc1	/	/	-12	/	/
C/C(=N\NC(=O)c1cc(O)ccc1O)c1cccc(NC(=O)c2ccc(Cl)cc2)c1	/	+	12	90*	/
Cc1cc(C(=O)CSc2n[nH]c(N)n2)c(C)n1-c1ccc(F)cc1	0	+	-8	76*	8
C/C(=N/NC(=O)C1COc2ccccc2O1)c1ccc(Br)s1 (centres undefined)	1	i	1	-13	98*
CCCC(=O)N1CCC1(C)C(=O)NS(=O)(=O)c1ccccc1Cl (centres undefined)	/	/	1	/	/
COc1cccc(C(=O)COC(=O)CCC(=O)NC2CCCCC2)c1	0	i	-25	-9	2
O=C(O)c1cccc2c1C(=O)c1ccccc1C2=O	2	i	13	-7	1
Cn1c(CNC(=O)CCNC(=O)c2ccccc2)cc(=O)n(C)c1=O	/	i	8	-19	/
COc1ccc(Nc2ccc(N3C(=O)CC(C)C3=O)cc2[N+](=O)[O-])cn1 (centres undefined)	1	+	40*	74	3
CCN1C(=O)/C(=C\c2ccc(-c3cccc(C(=O)OC)c3)o2)SC1=Nc1ccc(C(=O)O)cc1	/	i	/	26	/
O=C(NCCc1cccs1)C1CC(c2ccccc2F)=NO1 (centres undefined)	/	i	1	-10	7
CCCCCn1c(N)c(-c2nc3ccccc3o2)c2c([N+](=O)[O-])nn(CC)c(=O)c21	0	i	-1	38	7
Cc1cccc(C)c1NC(=S)Nc1ccc(Cl)c(Cl)c1	-1	i	45*	-4	-3
COc1cccc(CCN2C(=O)CCC3=C2CCC3=O)c1	/	/	-1	/	/
O=C(COc1cccc(C(F)(F)F)c1)Nc1cccc(S(=O)(=O)NC2=NCCCCC2)c1	/	/	4	/	/
C=CCn1c(-c2ccco2)n[nH]c1=S	0	i	-23	0	67*
COc1ccc(N2Cc3cccc(C(=O)N4CCN(C(=O)c5ccco5)CC4)c3C2=O)cc1	1	+	-10	93*	14
SMILES	PERK inhibitor	PABP polyA inh	PABP1 MLLE inh	eIF4H FP inh	eIF4E-4G inh
COC(=O)c1ccc(C(=S)NCC2(N(C)C)CCCCC2)cc1	/	i	17	-5	/
O=C(NCc1ccccc1)c1cccc(COc2cc(Cl)ccc2Cl)c1	1	i	10	-6	1
O=S(=O)(O)c1cc(Cl)cc(N=Nc2ccc(O)cc2O)c1O	/	/	7	/	/
CN(C)CCN(Cc1ccc(Cl)cc1)c1ccccn1	0	i	2	2	4
CCCC(=O)OCCNc1cc(SCc2ccco2)c2nonc2c1[N+](=O)[O-]	0	+	31	80*	3
CC(C)C(=O)NC(=S)Nc1c(Cl)ccc2nsnc12	0	+	18	79*	0
O=C(N/N=C/c1ccco1)c1cccc(N2CCCC2=O)c1	0	i	-17	91*	3
Cc1ccn2c(=O)nc(SCC(=O)NCCc3ccccc3)nc2c1	/	/	7	/	/
